Screens from PubChem.
CBX7 AlphaScr: blocks human CBX7 binding to H3K27me3 peptide; AID 1224903; 66,000 compounds, 1.1% hits; AlphaScreen His6-CBX7 / biotin-H3K27me3 peptide binding; active compounds read low; normalised signal (fraction of DMSO) (concentration not given with the values); in the data active = normalised signal below about 0.5
Target sequence (O95931 whole entry, looked up): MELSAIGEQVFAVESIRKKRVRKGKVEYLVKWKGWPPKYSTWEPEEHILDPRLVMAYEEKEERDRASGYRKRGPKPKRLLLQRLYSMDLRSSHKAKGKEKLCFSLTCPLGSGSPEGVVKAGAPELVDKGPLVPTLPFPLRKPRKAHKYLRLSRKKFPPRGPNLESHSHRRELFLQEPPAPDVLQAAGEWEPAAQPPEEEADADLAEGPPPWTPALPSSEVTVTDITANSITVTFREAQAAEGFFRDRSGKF
Numbers without * were called inactive; ! = a repeat was not active. This excerpt belongs to a sample that is enriched for hits.

SMILES | CBX7 AlphaScr
COc1cc(-c2nc(-c3cccs3)c(-c3cccs3)[nH]2)ccc1O | 0.44*
CCOCCCNC(=O)C1CCN(C(=O)c2cc3sccc3n2CC)CC1 | 1
CCCCN(CC)S(=O)(=O)c1ccc(C(=O)Nc2nnc(CC)o2)cc1 | 0.079*
O=C(CN1CCN(Cc2cccc(Cl)c2)C1=O)N1CCC(Cc2ccccc2)CC1 | 0.91
CCOC(=O)c1cnc2c(C)cc(C)cc2c1Nc1ccc(C)cc1 | 1.3
COc1ccc(Br)cc1CNC(=O)CCCc1cn(C)c2ccccc12 | 0.42*
O=C(Nc1ccc(OC(F)(F)F)cc1)C1CCN(S(=O)(=O)c2cccc3cccnc23)CC1 | 0.99
Cc1c(C(=O)NCCN2CCOCC2)oc2ccc(S(=O)(=O)N3CCC(C)CC3)cc12 | 1
COc1ccc(Cl)cc1NC(=O)CSc1nccn1-c1ccc(F)cc1 | 0.4*
CCc1nnc(NC(=O)c2ccc(S(=O)(=O)N(CCOC)CCOC)cc2)o1 | 0.5
CCc1ccc(C(=O)CC2(O)C(=O)N(Cc3ccc(Cl)cc3)c3ccccc32)cc1 (stereo unspecified) | 0.42*
COc1ccccc1OCc1nc(C#N)c(N2CCN(c3ccccc3)CC2)o1 | 0.52
O=C(Cn1nc(Cc2cccnc2)c2ccccc2c1=O)NC1CCCCCC1 | 1.1
CCOC(=O)c1cnc2c(C)cccc2c1Nc1ccc(F)cc1 | 1.3
Cc1ccc2[nH]c3c(c2c1)CCCC3Nc1ccccc1 (stereo unspecified) | 0.71
Fc1ccccc1-c1nc(N2CCN(c3ccccc3F)CC2)c2ccccc2n1 | 1
COc1ccc(CCNC(=O)CC2Oc3ccc(C)cc3NC2=O)cc1OC (stereo unspecified) | 0.95
Cc1ccc(N2C(=O)Cn3cccc3C2C(=O)NC2CCCC2)cc1 (stereo unspecified) | 1.1
O=C1CN(C(=O)COc2ccccc2)C(c2ccccc2)c2cc(Br)ccc2N1 (stereo unspecified) | 0.48*
CCOc1ccccc1NC(=O)c1cc2c(-c3ccc(Cl)cc3)nn(C)c2s1 | 1.1
O=C(NCCCN1CCOCC1)c1cc(-c2ccco2)on1 | 0.95
CN(C1CCCCC1)S(=O)(=O)c1ccc(C(=O)Nc2nnc(-c3cccs3)o2)cc1 | 0.92
CC1CCN(c2oc(COc3ccc(Cl)cc3)nc2C#N)CC1 | 0.36*
CCc1cc2c(oc(=O)c3ccccc32)c(CN2CCN(C)CC2)c1O | 0.34*
N#Cc1nc(COc2ccc(F)cc2)oc1N1CCOCC1 | 0.96
SMILES | CBX7 AlphaScr
O=C1CC(c2nc3ccccc3n2Cc2ccccc2Cl)CN1c1ccccc1F (stereo unspecified) | 0.81
CC(C)n1c(C(O)c2ccc(N(C)C)cc2)nc2ccccc21 (stereo unspecified) | 0.84
Cc1cc(C)cc(-c2nc(-c3ccccn3)no2)c1 | 0.97
COc1ccc(CCN2C(=O)CC(N3CCN(c4ccc(Cl)cc4)CC3)C2=O)cc1OC (stereo unspecified) | 0.85
Cc1ccccc1Nc1c(-c2ccccn2)nc2ccc(Cl)cn12 | 0.96
Cc1ccccc1Nc1c(-c2cccnc2)nc2ccccn12 | 0.9
Cc1ccc2c(c1)-c1c(cnn1CC(=O)N1CCCC(C)C1)CO2 (stereo unspecified) | 1
Cc1cccc(NC(=O)C(=O)NCCCn2ccnc2)c1 | 0.42*
CCCc1nc2ccccc2n1CC(O)COc1c(C)cc(C)cc1C (stereo unspecified) | 0.93
COc1ccc(-c2nc3ncccn3c2Nc2ccc(OC)c(OC)c2)cc1 | 0.98
CCc1cc(-c2[nH]ncc2-c2ccc(F)cc2)c(O)cc1OC | 0.91
CCOC(=O)c1cc(-c2ccccc2)n(CCC(=O)Nc2cccc(C)c2)c1C | 0.93
CC(C)N(Cc1ccccc1)S(=O)(=O)c1ccc(C(=O)Nc2nnc(-c3cccs3)o2)cc1 | 0.88
Oc1ccc(-c2nc(-c3ccccc3)c(-c3ccc(Br)cc3)[nH]2)cc1 | 0.46*
CCCN(CCC)S(=O)(=O)c1ccc(C(=O)Nc2sc3c(c2C(=O)OC)CCN(C)C3)cc1 | 1
CC1=NN(c2ccccc2)C(=O)/C1=C\c1cn(-c2ccccc2)nc1C12CC3CC(CC(C3)C1)C2 | 0.81
CCCn1cnc2cc(NCc3ccc(OCC)cc3)ccc21 | 0.45*
O=C(Nc1nc(SCc2ccccc2Cl)ns1)c1ncn[nH]1 | 0.053*
O=C(O)c1ccccc1OCC(O)Cn1cnc2ccccc21 (stereo unspecified) | 1
O=C(CCN1Cc2ccccc2C1)Nc1c2c(nc3c1CCC3)CCCC2 | 0.95
c1ccc(CSc2nnc3c(n2)[nH]c2ccccc23)cc1 | 1.1
C=CCN(c1ccccc1)C(C(=O)Nc1ccc2c(c1)OCO2)c1ccccc1 (stereo unspecified) | 1.1
Cc1ccc(C)c(-c2[nH]c(-c3ccc(C(=O)O)cc3)nc2-c2ccccc2)c1 | 0.84
COc1cccc(C(=O)NCCc2cc3ccc(C)c(C)c3[nH]c2=O)c1OC | 1.1
CCn1c(=O)cc(OCC(=O)N(C)c2cccc(Cl)c2)c2ccccc21 | 0.95
SMILES | CBX7 AlphaScr
CCOC(=O)N1CCN(C(=O)C2CCCN(c3nc4ccc(OCC)cc4s3)C2)CC1 (stereo unspecified) | 0.95
Cc1cccc(C(=O)Nc2c(C(=O)Nc3cccc(F)c3)oc3ccccc23)c1 | 1.1
CCCCCCCNC(=O)CC(C(=O)N1CCc2ccccc21)n1ccnc1 (stereo unspecified) | 0.88
CCCN1CCN(CCCNC(=O)C2CCCN(c3nc4ccc(OCC)cc4s3)C2)CC1 (stereo unspecified) | 1
CN(Cc1ccccc1)c1oc(COc2ccc(F)cc2)nc1C#N | 0.44*
CCN(CC)S(=O)(=O)c1ccc(C(=O)Nc2nnc(-c3cccs3)o2)cc1 | 0.73
Cc1ccn2c(Nc3ccccc3)c(-c3cccnc3)nc2c1 | 0.94
O=C1CC(c2ccc(F)cc2)Sc2ccccc2N1 (stereo unspecified) | 0.89
c1ccc(-c2csc(Nc3ncccn3)n2)nc1 | 0.0089*
COc1ccc(S(=O)(=O)Nc2ccccc2Cl)c2cccnc12 | 1.1
COc1ccccc1N1CCN(Cc2cc(Br)c(O)c3ncccc23)CC1 | 0.013*
COc1cc(-c2nc(-c3ccc(C)c(C)c3)c(-c3ccccc3)[nH]2)cc2c1OCO2 | 0.7
Cc1ccc(C)c(NC(=O)Cn2cc(S(=O)(=O)c3ccccc3)c(=O)c3cc(F)ccc32)c1 | 0.82
Cc1ccc(Cn2cc(CCC(=O)NCc3ccccc3)c3ccccc32)cc1 | 0.94
CCc1ccc(NC(=O)CSc2nccn2-c2cccc(C)c2)cc1 | 0.76
COc1ccc(-n2c(-c3ccc(Cl)cc3)cc3c2CC(C)(C)CC3=O)cc1 | 0.88
COCCN1Cc2cccc(C(=O)Nc3ccc(F)c(Cl)c3)c2C1=O | 1.1
Cc1ccc(-c2nc(C(=O)NC3CC3)c(C)o2)cc1 | 1
O=C(c1c(-c2ccccc2)oc2ccc(O)cc12)N1CCCCC1 | 0.8
Cc1cc(N2CCCCC2)nc2ccc(NC(=O)c3ccc4c(c3)OCO4)cc12 | 1
CC(=O)N1c2ccc(S(=O)(=O)Nc3ccc(C(C)C)cc3)cc2CC1C (stereo unspecified) | 0.74
CCN(c1ccccc1)S(=O)(=O)c1ccc2[nH]cc(C(=O)NCCc3ccccc3)c(=O)c2c1 | 1
CCC(=O)Nc1nc(C)c(-c2csc(Nc3ccccn3)n2)s1 | 0.88
Fc1ccccc1-c1nc(NCc2ccccc2Cl)c2ccccc2n1 | 1
Cc1ccn2c(Nc3ccc(C(C)C)cc3)c(-c3ccccn3)nc2c1 | 0.0075*
O=C(Nc1ncn[nH]1)c1ccccc1O | 0.17*
CCCCN(CCCC)S(=O)(=O)c1ccc(C(=O)Nc2nc(-c3ccncc3)cs2)cc1 | 1
COCCn1c(SCC(=O)Nc2ccc(F)cc2)nnc1-c1c[nH]c2ccccc12 | 1
Cc1nnc(Nc2ccc(OC(F)(F)Cl)cc2)c2ccccc12 | 1.1
